This is a sample that favours compounds with a hit; in the whole collection about 7.3% have one here.
Luc counter: Kinase-Glo luciferase inhibition (counter-screen); Q27757; Kinase-Glo luciferase, ATP luminescence, 8 min; Potency, µM (highest dose often 38.3 µM), most hits filed as inhibitors; 200,000 compounds, 0.28% hits; further: nearly all actives have a fitted effect of over 60% in size
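Compound is pinned into ATP-containing buffer (10 uM ATP, imidazole pH 7.2, 7 mM MgCl2). Kinase-Glo luciferase reagent is then added. Light output is recorded following an 8-min room-temperature incubation.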
FLuc modulator: counter-screen for miR-21 project: firefly luciferase inhibitors or activators. P08659. purified FLuc, Km substrates, luminescence inhibition. Potency, µM (doses to about 57.5 µM), hits mostly inhibitors. 360,000 compounds, 6.9% hits. AID 588342; further: nearly all actives have a fitted effect of over 55% in size
Target sequence (P08659 whole entry, looked up): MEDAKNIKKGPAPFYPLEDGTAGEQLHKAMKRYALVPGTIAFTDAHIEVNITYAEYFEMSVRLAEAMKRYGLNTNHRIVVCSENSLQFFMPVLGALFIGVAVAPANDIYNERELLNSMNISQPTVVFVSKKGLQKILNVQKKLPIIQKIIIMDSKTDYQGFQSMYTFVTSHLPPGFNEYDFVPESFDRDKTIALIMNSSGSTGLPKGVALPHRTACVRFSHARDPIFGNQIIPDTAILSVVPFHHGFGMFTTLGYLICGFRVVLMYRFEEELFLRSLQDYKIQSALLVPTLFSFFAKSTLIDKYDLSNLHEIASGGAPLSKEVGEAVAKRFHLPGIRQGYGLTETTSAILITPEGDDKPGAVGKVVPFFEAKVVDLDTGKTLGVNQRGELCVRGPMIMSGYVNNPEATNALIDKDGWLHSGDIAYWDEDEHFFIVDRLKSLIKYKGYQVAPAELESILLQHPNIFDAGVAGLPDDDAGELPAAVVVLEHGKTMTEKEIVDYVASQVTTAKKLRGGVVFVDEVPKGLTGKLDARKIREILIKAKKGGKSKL
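Purified P. pyralis luciferase (10nM final) with 10uM D-luciferin and 10uM ATP (Km levels) in 50mM Tris acetate pH 7.5, 10mM Mg acetate, 0.01% Tween-20, 0.05% BSA; qHTS 6-point titration, ~60 µM downward; luminescence read.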
SMN2 splice up: increases expression of the SMN2 splice variant | 210,000 compounds, 2.8% hits | Potency, µM (series often up to 46.1 µM), usual class: activators | HEK293 SMN2-luciferase splicing reporter, luminescence, 30-36 h; further: nearly all actives have a fitted effect of over 55% in size
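qHTS luciferase splicing reporter: luminescence rises when SMN2 exon 7 is included in transfected HEK293 cells. Compound exposure lasted 30-36 h at 37C, with 4.5 mM final sodium butyrate as control, followed by a ONE-Glo read.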
ELG1 genotoxic: genotoxicity induction in ELG1-luciferase HEK293T cells; Potency, µM (doses to about 46 µM), hits mostly activators; HEK293T ELG1-luciferase reporter, luminescence, 16 h; 330,000 compounds, 1.3% hits; AID 504466; further: nearly all actives have a fitted effect of over 60% in size
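Step 1: seed 2,000 HEK293T ELG1-luciferase cells per well. Step 2: add compound or DMSO, incubate 16 hr at 37 °C. Step 3: ONE-Glo, 30 min at room temperature, read luminescence.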
Rab9 prom act: activates the Rab9 promoter | Huh7 Rab9 promoter-luciferase reporter, luminescence, 24 h | Potency, µM (highest dose often 9.22 µM), actives largely listed as activators | 320,000 compounds, 2.8% hits; further: nearly all actives have a fitted effect of over 60% in size
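Luminescence read-out: Huh7 cells stably expressing Rab9-luciferase, treated 24 h with compound at 37 °C, then lysed with luciferase reagent for 10 min at ambient before reading.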
NPC1 promoter act: NPC1 promoter activation; Potency, µM (top dose mostly 9.22 µM), actives largely listed as activators; 320,000 compounds, 2.4% hits; AID 485313; Huh7 NPC1 promoter luciferase reporter, 24 h; further: nearly all actives have a fitted effect of over 60% in size
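Huh7 reporter cells (NPC1 promoter driving luciferase) are dosed with compound for 24 h at 37 °C, 5% CO2; luciferase detection reagent is then added and luminescence measured after 10 min at ambient temperature.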
Numbers stand for hits; 0 = inactive; ? = inconclusive; - = no result shown. The call rests on the fitted dose curve; in most records, active means well fitted curve in the direction sought with a large enough effect; inconclusive means small, poorly fitted or top-dose-only effect, or another doubt; inactive means no such curve, though single readings can be large; an effect the other way counts as inactive or inconclusive.

SMILES	Luc counter	FLuc modulator	SMN2 splice up	ELG1 genotoxic	Rab9 prom act	NPC1 promoter act
COc1ccc2nc(N3CCN(C(=O)CS(=O)(=O)c4ccc(C)cc4)CC3)sc2c1	-	4.78µM	-	-	-	-
Cc1ccc(CSc2ncccc2C(=O)O)cc1	0	17µM	?	?	0	0
Cc1cccc(NC(=O)CSc2ccc(-c3ccco3)nn2)c1	0	27µM	0	0	0	0
N#CCCn1cc(C=C2C(=O)NC(=O)NC2=O)c(-c2ccccc2)n1	0	?	0	0	0	0
CN(C(=O)Oc1ccc(F)cc1)c1ccccc1	-	0	-	0	0	0
CCN(CC)C(=O)c1ccc(NC(=O)c2cccc(F)c2)cc1	0	15µM	0	?	0	0
COc1ccc(C(=O)Nc2ccc(Cl)cc2C(=O)c2ccccc2)c(OC)c1	-	0	0	-	-	-
CCN1CCN(c2nc3ccccc3s2)CC1	0	11µM	11µM	?	2µM	2.2µM
CCc1ccc(-n2nc(C)c3c2NC(=O)CSC3c2ccccc2C)cc1 (stereo unspecified)	-	0	-	-	-	-
CC12CC[C@H]3[C@@H](CCC4(O)C[C@H](O)CCC34/C=N/NC(=O)c3ccccc3O)C1(O)CCC2C1=CC(=O)OC1 (stereo partly specified)	-	26.9µM	-	0	0	0
O=C(O)CCn1cc(C=C2C(=O)NC(=S)NC2=O)c(-c2cc3ccccc3oc2=O)n1	0	16.9µM	0	0	0	0
NS(=O)(=O)c1ccc(NC(=O)Nc2ccccc2)cc1	-	?	-	0	0	0
O=C(Nc1ccc(Cl)cc1)Nc1nccs1	0	11µM	?	0	0	0
Cn1c(=O)cc(SCC(=O)N2CCC3(CC2)OCCO3)c2ccc(Cl)cc21	0	0	20µM	0	0	0
Cc1ccnc(-n2c(C)cc(C=C3C(=O)N(C)C(=S)N(C)C3=O)c2C)c1	0	19µM	0	0	0	0
COC(=O)c1ccc(CC(C(=O)c2ccccc2)N(C)C)cc1 (stereo unspecified)	-	15µM	-	?	?	?
COC(=O)C(O)(c1ccc(NC(=O)NC2CCCCC2)cc1)C(F)(F)F (stereo unspecified)	0	12µM	?	?	?	?
O=C1N=C(N2CCCCC2)SC1=C1CCCCC1	0	13.5µM	0	16.4µM	2.82µM	?
COc1ccc(CCN2CCCC(CN(C)C(=O)c3cc(C)oc3C)C2)cc1 (stereo unspecified)	-	13.5µM	-	18.3µM	2.24µM	2.51µM
O=C(c1ccc(CNS(=O)(=O)c2ccccc2)cc1)N1CCC2(CC1)OCCO2	0	?	0	?	3.55µM	?
COc1cc2[nH]c(=O)[nH]c(=O)c2cc1OC	0	-	?	-	-	-
COc1ccccc1OCCCn1cc(C=O)c2ccccc21	0	?	-	0	0.5µM	?
O=C(Nc1nccs1)C(Cl)(Cl)Cl	0	0	0	0	0	0
CC(C)[C@H]1C(=O)O[C@@H]2CCN3CC=C(COC(=O)[C@](C)(O)[C@]1(C)O)[C@H]23	-	0	-	0	?	0
CN1C(=O)C(=Cc2ccc(SC3CCCCC3)o2)C(=O)N(C)C1=O	0	17µM	0	0	0	0
SMILES	Luc counter	FLuc modulator	SMN2 splice up	ELG1 genotoxic	Rab9 prom act	NPC1 promoter act
COC(=O)C1=C(c2cccc(OC)c2OC)C[C@@H]2CC[C@H]1N2C	-	0	-	0	0	0
Cc1ccc(-c2nc3ccccc3c(=O)n2-c2ccncc2)cc1	0	0	0	0	0	0
COc1ccc(N2CCN(Cc3nc4ccccc4[nH]3)CC2)cc1	-	0	-	0	0	0
Cc1ccc(N=Cc2c(O)n(C)c(=O)n(C)c2=O)cc1	-	12µM	-	0	0	0
Cc1cc(C)n(-c2ccc(NN=C(C#N)C#N)cc2)n1	-	15.1µM	-	0	0	0
CCN(CC)c1ccc(C=C2C(=O)N(C)C(=S)N(C)C2=O)o1	0	?	?	?	?	0
CCOC(=O)C(O)(c1ccc(NC(=S)NC(=O)c2ccc(Cl)cc2Cl)cc1)C(F)(F)F (stereo unspecified)	0	0	0	0	0	0
C=CCn1c(O)c(C(C)=NCCN2CCOCC2)c(=O)[nH]c1=O	0	0	0	0	0	0
O=c1c2ccccc2nc(-c2ccc(-c3ccccc3)cc2)n1-c1ccncc1	0	16.9µM	0	0	0	0
O=C(c1ccc(CNS(=O)(=O)c2ccc(Br)cc2)cc1)N1CCC2(CC1)OCCO2	0	0	0	0	0	0
O=C(O)c1cccc(Cl)c1	-	-	0	-	-	-
CN1C(=O)C(=Cc2ccc(N3CCCCC3)o2)C(=O)N(C)C1=S	0	?	0	0	0	0
Cc1ccc2c(c1)cc1c(=O)n(CC(=O)N3CCC4(CC3)OCCO4)nc(C)n12	-	0	-	0	0	0
CCC(=O)c1ccc(OC(=O)N(C)c2ccccc2)cc1	0	?	11µM	15µM	2.2µM	2.8µM
CC(C)(C)c1csc(NC(=O)Nc2ccccc2)n1	0	3.38µM	7.94µM	0	1.78µM	3.98µM
COc1ccc(N=Cc2c(O)n(C)c(=O)n(C)c2=O)cc1	-	13µM	-	0	0	0
Oc1ccc2c3c1O[C@H]1c4[nH]c5c(c4C[C@@]4(O)[C@@H](C2)N(CC2CC2)CC[C@]314)C[C@]1(O)[C@H]2Cc3ccc(O)c4c3[C@@]1(CCN2CC1CC1)[C@@H]5O4	0	-	-	-	-	-
COc1ccccc1NC(=O)Oc1cccc(OC(=O)c2ccccc2)c1	-	?	-	0	0	0
COc1cc(/C=C/C(=O)c2c(O)n(CCc3ccccc3)c(=O)[nH]c2=O)ccc1O	0	6.75µM	0	0	0	0
Cc1ccc(C(C)(C)NC(=O)C2CCC(=O)N(C3CCCCCC3)C2)cc1 (stereo unspecified)	-	15.1µM	-	?	3.16µM	?
COc1ccc(NC(=O)O/N=C/c2ccccc2)cc1	-	9.5µM	-	?	?	3.5µM
C#CCN1C(=O)S/C(=C\c2ccc(N3CCOCC3)cc2C)C1=O	0	2.4µM	0	?	2.8µM	?
CC1CC(OP(O)(=S)c2ccc(N(C)C)cc2NC(=O)c2cccs2)CC(C)(C)C1 (stereo unspecified)	0	11µM	0	0	0	0
O=C(CSCC(=O)N1CCOCC1)Nc1nc(-c2ccc3c(c2)OCO3)cs1	0	?	0	0	0	0
COC(=O)C12C/C=C\Cc3ccccc3[C@@H]1CNC2=O (stereo partly specified)	0	-	0	-	-	-

Compound activity deposited in PubChem BioAssay by National Center for Advancing Translational Sciences (NCATS).
